From PubChem BioAssay AID445 (National Center for Advancing Translational Sciences (NCATS), 2006)
Among all 110,000 compounds or so, about 40 (0.04%) were called active. Inconclusive results (about 22%) are left out. Calls come from the whole dose curve; as a rule, active = well fitted curve in the direction sought with a large enough effect in the signal ratio (not every such curve was filed as active); inconclusive = small, poorly fitted or top-dose-only effect, or a change in a side signal; inactive = flat fitted curve, though single readings scatter; the % refers to the signal ratio. This excerpt belongs to a sample that is enriched for actives.

Assay: IkB Signaling;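 note: 0% = basal untreated cells and 100% = reference inhibitor full response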
Details: ABC-DLBCL IkBa-CBG/CBR dual luciferase ratio, 4 h; series mostly up to 57.1 µM; IkBa stabilization activation: at the top concentration
Description: NIH Molecular Libraries Screening Centers Network [MLSCN]
NIH Chemical Genomics Center [NCGC]
Nuclear factor kappa-B (NF-kappa-B) plays an important role in normal B cell development and survival. Diffuse large B cell lymphoma (DLBCL) is the most commonly observed type of non-Hodgkin's lymphoma. Gene expression analysis has identified an activated B cell-like subtype of DLBCL (ABC-DLBCL) which expresses known NF-kappa-B target genes. […] However, targets upstream of IKK have been largely unexplored and so nodes upstream of IKK in the NF-kappa-B pathway remain untested due to the lack of chemical probes.
A cell-sensor assay for I-kappa-B-alpha stabilization was developed with NIH investigator Dr. R. Eric Davis in Dr. Louis M. Staudt's laboratory. The assay uses green (CBG68) and red (CBR) emitting beetle luciferases [Chroma-Glo(TM) developed by Promega Corp.] where the green luciferase is fused to I-kappa-B-alpha and the red luciferase is present in its native state. Both luciferase genes are stably present in the OCI-Ly3 human ABC DLBCL cell line, but their expression is under the control of tetracycline-inducible promoters. Following the addition of doxycycline to induce expression of the luciferases, the green luminescence in control cultures rises only slowly because the CBG fusion partner I-kappa-B-alpha is targeted by IKK activity for rapid degradation. In contrast, green luminescence rises rapidly in the presence of proteasome inhibitors or IKK inhibitors. The rise in red luminescence of CBR is not affected by proteasome or IKK inhibitors, and serves as normalization for cell number and nonspecific effects. Compounds were screened as a concentration-titration series that ranged from 57 uM to 0.7 nM.
NCGC Assay Protocol Summary:
Cells were seeded in 1536-well plates at 5000 cells/3ul in IMDM medium containing 0.5% FBS, w/o phenol red, L-glutamine, 25 mM HEPES, 3 mg/ml sodium bicarbonate. After centrifugation for 1 min. at 1000 rpm, 23 nl of compounds or DMSO were delivered to each well using a pin tool. Then 1ul 80ng/ml doxycycline was dispensed into white solid 1536-well plates and the plates were incubated at 37C/5% C02 in a cell incubator for 4 hrs. Then 4 ul Chroma-Glo luminescent substrate mix (Promega) was added to each well. The plate was incubated at R.T. for 10-15 min. The plates were measured on a ViewLux plate reader for green luminescence (540/20 nm filter) and red luminescence (618/8 nm filter). The green and red luminescent signals were corrected for red and green luminescence filter overlap using previously determined filter calibration constants (determined using the procedure outlined in the Promega Technical Manual). The %Activity was determined from the ratio of corrected green/red luminescent values. Green luminescent and ratio %Activity was determined by normalizing to the difference in signal between basal cells (0% Activity) and cells incubated with 10 uM of the proteasome inhibitor MG-132 (100% Activity). Red luminescent %Activity was normalized to the difference between red luminesence in basal cells (0%Activity) and zero luminescence (-100% Activity).
Concentration-response curves were fitted to the signals arising from the green luminescence (I-kappa-B-alpha-luciferase fusion; IkB-luc) and the red luminescence (unfused luciferase; luc) as well as the calculated ratio. The concentration-effect curves were then classified based on curve quality (r2), response magnitude and degree of measured activity. Compounds were then categorized based on their concentration-response curves for all three datasets (Ikb-luc, luc and ratio).
Keywords: IKK, I-kappa-B, IkB, IkBa, cytotoxicity, luminescence, MLSMR, MLSCN, NIH Roadmap, qHTS, NCGC

IkBa stabilization activation, inactive:
CCOc1ccc(OCC)c(Nc2nc3ccccc3n3nnnc23)c1 1.77%
COc1cccc(CNC(=O)CCC(=O)N2CC3CCCN3c3ccccc32)c1 (configuration not stated) 1.48%
Cc1ccc2oc(=O)c3cnn(CC(=O)NCc4ccccc4Cl)c3c2c1 0.266%
CCCN(CCC)C(=O)C(Cc1ccccc1)NS(=O)(=O)c1ccc2c(c1)c(=O)n(C)c(=O)n2C (configuration not stated) 0.449%
Cc1ccc(S(=O)(=O)c2nnn3c2nc(N2CCN(c4ccccc4F)CC2)c2cc(Cl)ccc23)cc1C -1.33%
Cc1ccc(CNS(=O)(=O)c2ccc(-c3cc(C(F)(F)F)on3)s2)cc1 -4.13%
O=C(c1ccc2c(c1)N(Cc1ccccc1F)C(=O)c1ccccc1S2(=O)=O)N1CCOCC1 -0.457%
COC(=O)c1ccccc1NC(=O)c1ccc(COc2ccccc2Cl)o1 -2.65%
COc1cccc(CNC(=O)C2CCC(CNS(=O)(=O)c3cccs3)CC2)c1 (configuration not stated) -3.86%
CCc1nn(CC(=O)Nc2cc(C)cc(C)c2)c(=O)c2cc3sccc3n12 -1.09%
CC(NC(=O)CCc1cn(Cc2ccccc2Cl)c2ccccc12)c1ccccc1 (configuration not stated) 2.65%
CC(C)(C)OC(=O)N1CCC(c2c(C(=O)N3CCc4ccccc4C3)cnn2-c2ccc(F)cc2)CC1 0.532%
CCC1=Nc2cc(C(=O)NCCCOC(C)C)ccc2Sc2ccc(C)cc21 -2.32%
CCOc1ccc(NC(=O)CCC(=O)N2CC(C)Oc3ccc(C)cc32)cc1 (configuration not stated) 0.778%
CCOc1ccccc1CNC(=O)c1cnc2c(-c3ccc(OCC)c(OCC)c3)c(C)nn2c1C -1.18%
CCOc1ccc(CCNC(=O)c2c(C)oc3ncn(C)c(=O)c23)cc1 -0.592%
Cc1oc2c(c1C(=O)Nc1ccc(F)c(F)c1)C1=NCCN1C=N2 0.228%
CCS(=O)(=O)c1nc(S(=O)(=O)c2ccc(C)cc2)c(NCc2ccc(Cl)cc2)s1 0.738%
Cc1csc2nc(COC(=O)c3ccccc3NC(=O)c3ccccc3Cl)cc(=O)n12 2.09%
Cc1ccccc1CN1CCC(CNC(=O)c2c(C)oc3ncnc(N4CCCCC4)c23)CC1 0.0466%
COc1cc(C)ccc1OCCSc1nc2ccc(NC(=O)c3ccc(C)cc3)cc2s1 0.344%
CCCNC(=O)C(CC)n1nc(CC)n2c(cc3oc(C)cc32)c1=O (configuration not stated) -2.46%
CCOC(=O)c1c(C)[nH]c(C)c1S(=O)(=O)N(C)CC(=O)N1CCN(c2ccccc2)CC1 0.594%
Cc1cc2oc(C(=O)N(Cc3ccc(Cl)cc3)Cc3ccco3)c(C)c2cc1Cl -1.24%
CCOC(=O)c1ccc(NC(=O)c2c(NCc3cccc(OC)c3)sc3c2CCC3)cc1 -1.01%
CCOC(=O)C1CCN(S(=O)(=O)c2ccc3c(c2)N(C)C(=O)CC(=O)N3C)CC1 0.0845%
Cc1cc(C)n(-c2ccc(Cl)c(C(=O)O)n2)n1 1.24%
CCS(=O)(=O)N1CCC(n2c(C)nc3cccnc32)CC1 0.706%
CC(=O)N1CCCc2cc(S(=O)(=O)Nc3ccc(Cl)cc3F)ccc21 0.612%
O=C(NCCCO)c1nn(-c2ccc(Cl)cc2)nc1CO -1.87%
CCc1cccc(NC(=O)Cn2nc(CC)n3c(cc4cc(C)ccc43)c2=O)c1 6.39%
COc1ccc(NC(=O)C2CCN(c3ccc(Sc4ccc(C)cc4)nn3)CC2)c(OC)c1 0.374%
COc1ccc(Cl)cc1NC(=O)CSc1nc2ccccc2c2nc(-c3ccccc3)nn12 0.00394%
CC(C)OCCCn1c(SCC(=O)c2ccccc2)nc2c(sc3ccccc32)c1=O -0.853%
CCOc1ccc(N2CC(C)Cn3c2nc2c3c(=O)n(Cc3c(F)cccc3Cl)c(=O)n2C)cc1 (configuration not stated) -0.396%
CC(C)(C)OC(=O)N1CCC(c2c(C(=O)NCc3ccccn3)cnn2-c2ccc(F)cc2)CC1 0.0918%
CCCNC(=O)c1ccc2c(c1)ncn2-c1ccc(C)cc1C -5.53%
Cc1nc2nc(SCC(=O)N(Cc3ccccc3)C(C)C)nn2c(C)c1Cc1ccccc1Cl 3.24%
CCCCC(=O)OC1=CN(Cc2ccccc2)S(=O)(=O)c2ccccc21 1.1%
COC(=O)c1cc2occc2n1Cc1nc(-c2ccccc2C)oc1C -1.31%
O=C(COc1ccccc1F)OCc1cc(=O)n2nc(C3CCCCC3)sc2n1 2.16%
CCCN1CCN(CCCNC(=O)c2cnn(-c3ccc(C)cc3)c2-n2cccc2)CC1 -2.29%
O=C(Nc1ccc(-c2nc3cc(NC(=O)c4ccccc4Cl)ccc3o2)cc1)c1ccccc1Cl 4.54%
Cc1cccc(-c2nc(SCc3ccc(Br)cc3)n3[nH]c(=O)cc3n2)c1 -5.03%
CCc1ccc(NC(=O)CN2C(=O)CCSc3ccc(S(=O)(=O)N4CCCC4)cc32)cc1 1.01%
CCCCN(CC)CCCNC(=O)c1nn(C)c2c1CSc1ccccc1-2 2.35%
Cc1cccc(NC(=O)Cn2c(C(F)(F)F)nc3ccccc32)c1C 2.61%
CCc1nn(CCCC(=O)NC(C)c2ccccc2)c(=O)c2cc3occc3n12 (configuration not stated) 0.87%
COc1ccccc1Cc1nc2ccccc2nc1SCC(=O)N1CCCc2ccccc21 0.565%
CC(C)c1ccc(NC(=O)Cn2c3ncccc3c(=O)n2-c2ccccc2)cc1 -1.21%
COc1ccc(-c2onc(C)c2C)cc1S(=O)(=O)NCc1cccs1 -1.8%
Cc1ccc(C)c(NC(=O)C2CCCN(S(=O)(=O)c3cn(C)cn3)C2)c1 (configuration not stated) 1.43%
CCOC(=O)c1scc(-c2ccc(C)cc2)c1S(=O)(=O)Nc1cc(C)ccc1C 0.745%
CCOc1ccc(-c2cc3nc(C4CCN(C(=O)OC(C)(C)C)CC4)c(C(=O)Nc4ccc(C(=O)OC)cc4)cn3n2)cc1 -0.305%
CCOc1ccccc1NC(=O)Cn1c(=O)n(Cc2ccco2)c(=O)c2sc3ccccc3c21 4.55%
Cc1cc(C)cc(NS(=O)(=O)c2ccc3[nH]cc(C(=O)N4CCCCC4)c(=O)c3c2)c1 2.33%
COc1ccccc1NC(=O)C1=C(C)Nc2ncnn2C1c1sccc1C (configuration not stated) 0.985%
COc1ccc(S(=O)(=O)N2CCCCC2)cc1C(=O)NC1CCS(=O)(=O)C1 (configuration not stated) 1.49%
CC(=O)Nc1ccc2nc(SCCOc3cc(C)cc(C)c3)sc2c1 -0.0445%
COc1ccc(-c2nc3nc(C)cc(C)n3c2Nc2c(C)cccc2C)cc1 4.16%
CCCC(=O)Nc1c(O)c2ccccc2[nH]c1=O -0.355%
CCOC(=O)c1cccc(NC(=O)Cn2cnc3nc4c(cc3c2=O)CCCC4)c1 4.01%
